Data: PubChem BioAssay (EPA / NIEHS)
Calls of active or inactive are those of the source. How the source made its calls: active means hit-call score of the fitted dose curve at least 0.9, where 1 is the maximum; inactive means score below 0.9.

Columns and labels:
[1] = CEETOX_H295R_OHPREG: CeeTox H295R High-throughput Steroidogenesis Assay for OH-Pregnenolone (OHPREG) (AID 2283434); conditions: actives raise or lower the signal
In short: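 Readout: HPLC-MS/MS of 17alpha-hydroxypregnenolone in medium after 48 h chemical exposure of H295R cells pretreated with forskolin. Values fitted bidirectionally relative to DMSO; chemicals reducing viability to 20–70% were retested after 10-fold dilution.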

[2] = CEETOX_H295R_OHPROG: CeeTox H295R High-throughput Steroidogenesis Assay for OH-Progesterone (OHPROG) (AID 2283435); conditions: actives raise or lower the signal;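 on AC50: 17alpha-hydroxyprogesterone secreted into medium measured by HPLC-MS/MS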
In short: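 HPLC-MS/MS quantification of 17alpha-hydroxyprogesterone secreted by H295R cells after 48 h chemical exposure, following 48 h 10 uM forskolin prestimulation. Gain or loss of signal fitted relative to DMSO. Viability checked by MTT in the same wells.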

[3] = CEETOX_H295R_PROG: CeeTox H295R High-throughput Steroidogenesis Assay for Progesterone (PROG) (AID 2283442); conditions: actives raise or lower the signal
In short: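 Measured analyte is progesterone secreted by H295R cells at 48 h of chemical treatment, following 10 uM forskolin priming. Quantitation used HPLC-MS/MS against a 7-point standard curve; cytotoxicity was checked by MTT absorbance.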

[4] = read-out: Tumor necrosis factor receptor superfamily member 6 (Homo sapiens) (UniProt P25445); assay: LTEA_HepaRG_FAS: Life Technologies and Expression Analysis (LTEA) Assay for Fas cell surface death receptor (FAS) using HepaRG (AID 2283447); conditions: mRNA level, 48 h; actives raise or lower the signal
In short: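 Differentiated human HepaRG cells, pre-cultured 48 h, were exposed in duplicate for 48 h to 8-point half-log concentrations (top 100 uM, 0.5% DMSO) in serum-free induction medium; FAS mRNA measured by qRT-PCR, normalized to ACTB/GAPDH/POLR2A, bidirectional fit versus DMSO.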

[5] = read-out: Fatty acid synthase (Homo sapiens) (UniProt P49327); assay: LTEA_HepaRG_FASN: Life Technologies and Expression Analysis (LTEA) Assay for Fatty Acid Synthase (FASN) using HepaRG (AID 2283448); conditions: mRNA level, 48 h; actives raise or lower the signal
In short: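 HepaRG, 48 h exposure, 8-pt half-log series top 100 uM, 0.5% DMSO vehicle, duplicates. Readout: FASN transcript by Fluidigm qRT-PCR; housekeeping-normalized; bidirectional curve fit vs DMSO baseline.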

[6] = read-out: Cyclin D2 (CCND2), CCND2 (gene 894); assay: LTEA_HepaRG_CCND2: Life Technologies and Expression Analysis (LTEA) Assay for Cyclin D2 (CCND2) using HepaRG (AID 2283449); conditions: mRNA level, 48 h; actives raise or lower the signal;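 further: CCND2 transcript measured by TaqMan qRT-PCR and normalised to three housekeeping genes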
In short: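 In this HepaRG study, an eight-point concentration series (max 100 uM, 0.5% DMSO) is applied for 48 h. CCND2 mRNA change is derived by qRT-PCR normalised to ACTB, GAPDH and POLR2A.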

[7] = read-out: Cyclin Dependent Kinase Inhibitor 1A (CDKN1A), CDKN1A (gene 1026); assay: LTEA_HepaRG_CDKN1A: Life Technologies and Expression Analysis (LTEA) Assay for Cyclin Dependent Kinase Inhibitor 1A (CDKN1A) using HepaRG (AID 2283450); conditions: mRNA level, 48 h; actives raise or lower the signal
In short: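 Gain or loss of CDKN1A transcript is scored by bidirectional fitting against 0.5% DMSO vehicle. Human HepaRG cultures receive chemicals for 48 h across an 8-point series peaking at 100 uM; expression comes from qRT-PCR.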

[8] = read-out: Cyclin D1 (CCND1), CCND1 (gene 595); assay: LTEA_HepaRG_CCND1: Life Technologies and Expression Analysis (LTEA) Assay for Cyclin D1 (CCND1) using HepaRG (AID 2283451); conditions: mRNA level, 48 h; actives raise or lower the signal;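 on AC50: TaqMan qRT-PCR transcript level normalised to ACTB GAPDH and POLR2A housekeeping genes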
In short: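 Expression change is measured by qRT-PCR in HepaRG cells after 48 h treatment across eight concentrations topping at 100 uM, with duplicate wells and DMSO (0.5%) serving as baseline for bidirectional fitting.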

[9] = read-out: catalase (CAT), CAT (gene 847); assay: LTEA_HepaRG_CAT: Life Technologies and Expression Analysis (LTEA) Assay for catalase (CAT) using HepaRG (AID 2283452); conditions: mRNA level, 48 h; actives raise or lower the signal;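 on AC50: TaqMan qRT-PCR signal normalized to ACTB GAPDH and POLR2A housekeeping genes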
In short: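 Differentiated HepaRG cells in serum-free induction medium were dosed 48 h in duplicate, eight half-log concentrations from 100 uM in 0.5% DMSO. Transcript measured by TaqMan qRT-PCR, normalised to ACTB/GAPDH/POLR2A, fitted bidirectionally against DMSO.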

[10] = read-out: Cytochrome P450 (CYP1A1), CYP1A1 (gene 1543); assay: LTEA_HepaRG_CYP1A1: Life Technologies and Expression Analysis (LTEA) Assay for Cytochrome P450 (CYP1A1) using HepaRG (AID 2283454); conditions: mRNA level, 48 h; actives raise or lower the signal
In short: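 Using HepaRG cultures with 0.5% DMSO as vehicle, eight-concentration exposures (max 100 uM) lasted 48 h. Transcript levels were measured by TaqMan qRT-PCR and normalized to ACTB, GAPDH and POLR2A.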

[11] = read-out: CFLAR gene, CFLAR (gene 8837); assay: LTEA_HepaRG_CFLAR: Life Technologies and Expression Analysis (LTEA) Assay for CFLAR gene using HepaRG (AID 2283455); conditions: mRNA level, 48 h; actives raise or lower the signal
In short: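 Gain- or loss-of-signal changes in CFLAR transcript were fitted bidirectionally relative to 0.5% DMSO. Cells (HepaRG, duplicate wells) were dosed for 48 h across eight half-log concentrations topping at 100 uM; quantitation by TaqMan qRT-PCR.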

[12] = read-out: Forkhead box O1 (FOXO1), FOXO1 (gene 2308); assay: LTEA_HepaRG_FOXO1: Life Technologies and Expression Analysis (LTEA) Assay for Forkhead box O1 (FOXO1) using HepaRG (AID 2283456); conditions: mRNA level, 48 h; actives raise or lower the signal
In short: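 Using one lot of HepaRG hepatic cells kept in 0.5% DMSO, the team applied test chemicals in duplicate, half-log dilutions from 100 uM, for 48 h. Expression, normalised to ACTB/GAPDH/POLR2A, was compared with vehicle in either direction.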

[13] = CEETOX_H295R_11DCORT: CeeTox H295R High-throughput Steroidogenesis Assay for 11-Deoxycortisol (11DCORT) (AID 2283432); conditions: actives raise or lower the signal
In short: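 H295R cells prestimulated 48 h with 10 uM forskolin, then exposed 48 h to chemical in 0.1% DMSO. 11-Deoxycortisol in medium quantified by HPLC-MS/MS after MTBE extraction; bidirectional fit versus DMSO. MTT viability read in same wells.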

[14] = CEETOX_H295R_CORTIC: CeeTox H295R High-throughput Steroidogenesis Assay for Corticosterone (CORTIC) (AID 2283437); conditions: actives raise or lower the signal;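 further: corticosterone secreted into medium quantified by mass spectrometry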
In short: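 Steps: seed H295R, adhere overnight; 10 uM forskolin 48 h; replace with chemical (0.1% DMSO) 48 h; extract medium with MTBE; quantify corticosterone by HPLC-MS/MS; score bidirectionally vs DMSO.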

[15] = CEETOX_H295R_CORTISOL: CeeTox H295R High-throughput Steroidogenesis Assay for Cortisol (AID 2283438); conditions: actives raise or lower the signal;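 further: cortisol secreted into medium quantified by LC-MS/MS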
In short: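 Read-out: cortisol in culture medium by reverse-phase C18 HPLC with ESI-positive tandem MS, after MTBE liquid-liquid extraction. Cells: human adrenal H295R, forskolin-primed (10 uM, 48 h) before 48 h chemical exposure in 0.1% DMSO.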

[16] = CEETOX_H295R_ESTRADIOL: CeeTox H295R High-throughput Steroidogenesis Assay for Estradiol (AID 2283440); conditions: actives raise or lower the signal;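 further: estradiol secreted into medium quantified by LC-MS/MS after dansyl derivatisation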
In short: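 Readout is estradiol in conditioned medium, quantified by reverse-phase HPLC-MS/MS against a 7-point standard curve. Cells: H295R, forskolin-stimulated, then dosed 48 h in 0.1% DMSO; activity fitted in both directions relative to DMSO.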

[17] = CEETOX_H295R_ESTRONE: CeeTox H295R High-throughput Steroidogenesis Assay for Estrone (AID 2283441); conditions: actives raise or lower the signal;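 further: estrone secreted into medium measured by LC-MS/MS after dansyl derivatization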;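 on AC50: human adrenal H295R cells prestimulated with forskolin for two days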
In short: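 Forskolin-stimulated H295R cells are treated 48 h with chemical, and estrone in the medium is measured by LC-MS/MS. Activity is fitted in both directions relative to DMSO controls, with chemicals diluted until MTT viability reaches at least 70%.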

[18] = read-out: flavin-containing dimethylaniline monooxygenases 3 (FMO3), FMO3 (gene 2328); assay: LTEA_HepaRG_FMO3: Life Technologies and Expression Analysis (LTEA) Assay for flavin-containing dimethylaniline monooxygenases 3 (FMO3) using HepaRG (AID 2283453); conditions: mRNA level, 48 h; actives raise or lower the signal;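 on AC50: FMO3 transcript by TaqMan qRT-PCR normalized to ACTB GAPDH and POLR2A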
In short: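 Eight-point concentration-response in serum-free HepaRG cultures (top 100 uM, 0.5% DMSO, 48 h). Read-out: FMO3 mRNA level normalized to three endogenous control genes, fitted bidirectionally versus vehicle.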

[19] = CEETOX_H295R_ANDR: CeeTox H295R High-throughput Steroidogenesis Assay for Androstenedione (ANDR) (AID 2283436); conditions: actives raise or lower the signal;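 further: human H295R adrenal cells exposed for 48 h with androstenedione measured in medium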
In short: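 Steroidogenesis in H295R adrenal cells after 48 h dosing; androstenedione quantified by LC-MS/MS, with DMSO as negative control and baseline for bidirectional curve fitting.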

Measured: AC50

Sequence of Fatty acid synthase (Homo sapiens) (P49327 whole entry, looked up): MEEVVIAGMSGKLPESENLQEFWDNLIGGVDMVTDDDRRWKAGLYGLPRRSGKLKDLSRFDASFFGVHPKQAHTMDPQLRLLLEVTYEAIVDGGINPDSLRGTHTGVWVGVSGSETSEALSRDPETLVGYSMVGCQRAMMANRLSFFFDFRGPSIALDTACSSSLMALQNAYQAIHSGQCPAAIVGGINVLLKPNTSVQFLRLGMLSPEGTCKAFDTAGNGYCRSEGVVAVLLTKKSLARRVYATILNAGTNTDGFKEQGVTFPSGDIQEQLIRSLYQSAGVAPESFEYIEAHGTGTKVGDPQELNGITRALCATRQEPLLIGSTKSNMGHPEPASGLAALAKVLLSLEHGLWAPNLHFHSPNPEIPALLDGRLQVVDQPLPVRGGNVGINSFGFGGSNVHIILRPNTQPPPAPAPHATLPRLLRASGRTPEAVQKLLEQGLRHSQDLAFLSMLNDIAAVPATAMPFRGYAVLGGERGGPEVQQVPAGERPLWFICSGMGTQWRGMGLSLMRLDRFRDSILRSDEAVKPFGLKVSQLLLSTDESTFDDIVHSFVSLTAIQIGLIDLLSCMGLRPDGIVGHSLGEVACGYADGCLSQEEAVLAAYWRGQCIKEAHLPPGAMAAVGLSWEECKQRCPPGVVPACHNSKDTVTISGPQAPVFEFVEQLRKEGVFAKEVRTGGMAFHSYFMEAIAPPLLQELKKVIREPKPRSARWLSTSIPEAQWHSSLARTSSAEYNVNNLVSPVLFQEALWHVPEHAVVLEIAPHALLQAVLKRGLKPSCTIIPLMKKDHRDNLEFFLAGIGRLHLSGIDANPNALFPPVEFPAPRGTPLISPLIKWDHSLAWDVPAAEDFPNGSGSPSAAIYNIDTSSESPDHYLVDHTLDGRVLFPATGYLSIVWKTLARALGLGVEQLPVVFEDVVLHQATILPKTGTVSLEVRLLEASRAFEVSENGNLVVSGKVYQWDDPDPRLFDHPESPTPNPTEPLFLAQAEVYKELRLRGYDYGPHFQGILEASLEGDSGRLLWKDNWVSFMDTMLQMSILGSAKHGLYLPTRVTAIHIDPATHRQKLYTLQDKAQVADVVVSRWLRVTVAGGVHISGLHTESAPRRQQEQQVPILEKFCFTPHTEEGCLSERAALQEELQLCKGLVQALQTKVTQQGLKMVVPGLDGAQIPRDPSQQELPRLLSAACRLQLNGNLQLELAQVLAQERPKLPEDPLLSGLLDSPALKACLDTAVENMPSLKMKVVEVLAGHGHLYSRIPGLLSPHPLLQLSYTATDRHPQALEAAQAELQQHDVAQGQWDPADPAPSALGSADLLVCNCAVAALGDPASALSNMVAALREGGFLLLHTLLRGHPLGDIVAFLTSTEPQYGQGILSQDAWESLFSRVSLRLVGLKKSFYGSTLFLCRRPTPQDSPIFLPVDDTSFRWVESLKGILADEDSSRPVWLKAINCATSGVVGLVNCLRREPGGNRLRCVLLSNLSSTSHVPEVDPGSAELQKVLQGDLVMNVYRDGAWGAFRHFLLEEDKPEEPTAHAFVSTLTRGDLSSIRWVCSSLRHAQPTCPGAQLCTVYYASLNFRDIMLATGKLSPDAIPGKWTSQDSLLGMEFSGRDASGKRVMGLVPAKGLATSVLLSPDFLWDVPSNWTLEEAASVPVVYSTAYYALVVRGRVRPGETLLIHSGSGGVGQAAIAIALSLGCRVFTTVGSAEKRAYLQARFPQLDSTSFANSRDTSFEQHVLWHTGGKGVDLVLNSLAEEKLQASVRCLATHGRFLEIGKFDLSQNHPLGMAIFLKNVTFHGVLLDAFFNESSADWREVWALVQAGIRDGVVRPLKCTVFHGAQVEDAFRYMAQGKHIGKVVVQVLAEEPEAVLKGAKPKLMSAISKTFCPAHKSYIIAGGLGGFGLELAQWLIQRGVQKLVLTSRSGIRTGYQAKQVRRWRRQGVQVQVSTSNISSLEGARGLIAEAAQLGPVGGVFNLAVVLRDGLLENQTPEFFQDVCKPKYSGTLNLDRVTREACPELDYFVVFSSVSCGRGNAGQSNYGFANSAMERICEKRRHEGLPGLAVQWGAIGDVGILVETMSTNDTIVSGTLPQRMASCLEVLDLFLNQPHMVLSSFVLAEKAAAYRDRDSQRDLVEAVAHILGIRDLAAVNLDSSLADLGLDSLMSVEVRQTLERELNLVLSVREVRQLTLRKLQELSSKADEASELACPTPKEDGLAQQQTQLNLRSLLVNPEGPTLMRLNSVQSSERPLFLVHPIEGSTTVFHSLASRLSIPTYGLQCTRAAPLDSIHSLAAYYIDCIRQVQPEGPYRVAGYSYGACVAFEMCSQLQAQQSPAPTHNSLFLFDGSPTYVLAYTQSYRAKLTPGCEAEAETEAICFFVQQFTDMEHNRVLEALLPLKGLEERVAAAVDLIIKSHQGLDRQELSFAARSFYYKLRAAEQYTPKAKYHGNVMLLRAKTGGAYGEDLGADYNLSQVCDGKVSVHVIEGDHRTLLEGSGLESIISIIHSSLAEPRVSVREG

Nc1ccc(S(=O)(=O)c2ccc(N)cc2)cc1
active: [2] 30.5 µM | [3] 36.1 µM
not listed: [13] | [14] | [15] | [16] | [17] | [18] | [19]
inactive: all other assays above

Nc1ccc2c(c1)C(=O)c1ccccc1C2=O
inactive: [13] | [1] | [15] | [4] | [6] | [12]
active: [2] 7.84 µM | [14] 4.17 µM | [3] 6.71 µM | [5] 2.86 µM | [7] 26.8 µM | [8] 1.19 µM | [9] 1.57 µM | [10] 6.31 µM | [11] 3.31 µM

CN1CCN(Cc2cc(-c3ccc4[nH]c(=O)oc4c3)co2)[C@@H](c2ccc(F)cc2)C1
active: [2] 4.56 µM | [3] 14.1 µM | [8] 82.5 µM | [9] 81.7 µM | [10] 61.3 µM | [12] 82.2 µM
not listed: [19]
inactive: all other assays above

CCCCCCCC=O
inactive: [4] | [5] | [6] | [7] | [8] | [18] | [11] | [12]
active: [9] 1.44 µM | [10] 50 µM

Cc1c(C(=O)O)c(O)cc2c1C(=O)c1c(O)c([C@@H]3O[C@H](CO)[C@@H](O)[C@H](O)[C@H]3O)c(O)c(O)c1C2=O
not listed: [18] | [19]
inactive: all other assays above

Nc1nc(N)c2nc(CNc3ccc(C(=O)N[C@@H](CCC(=O)O)C(=O)O)cc3)cnc2n1
active: [5] 0.0999 µM
inactive: [4] | [6] | [7] | [8] | [9] | [18] | [10] | [11] | [12]

COc1ccc2c(c1)c(CC(=O)O)c(C)n2C(=O)c1ccc(Cl)cc1
not listed: [16] | [17]
inactive: all other assays above

CC=Cc1ccc(O)c(OC)c1
active: [1] 37.3 µM | [10] 50 µM
not listed: [13] | [14] | [15] | [16] | [17] | [18] | [19]
inactive: all other assays above

CC1(C)CC(N=C=O)CC(C)(CN=C=O)C1 (stereo unspecified)
active: [5] 69.7 µM
not listed: [13] | [14] | [15] | [16] | [17] | [19]
inactive: all other assays above

Oc1ccc2ccccc2c1N=Nc1ccccc1
active: [16] 10.7 µM | [17] 10.1 µM | [5] 1.16 µM | [8] 9.92 µM | [9] 9.92 µM | [18] 10.4 µM | [10] 0.14 µM | [11] 11.3 µM
inactive: [1] | [4] | [6] | [7] | [12]

c1cc(-c2ccncc2)ccn1
active: [10] 50 µM
not listed: [18] | [19]
inactive: all other assays above

Cc1nc(C)nc(N2C[C@@H](C)N(c3ccnc([C@@H](C)O)n3)[C@@H](C)C2)n1
not listed: [16] | [17] | [18] | [19]
inactive: all other assays above

C[C@]12C=CC(=O)C=C1CC[C@@H]1[C@@H]2C(=O)C[C@@]2(C)[C@H]1CC[C@]2(O)C(=O)CO
active: [8] 12.3 µM
inactive: [2] | [16] | [17] | [4] | [5] | [9] | [11] | [12]

Cc1oc(-c2ccccc2)nc1CCOc1cccc2c1ccn2CCC(=O)O
active: [4] 87.9 µM | [5] 11.9 µM | [7] 71.2 µM | [8] 50 µM | [9] 88.3 µM | [18] 76.7 µM | [11] 10.7 µM | [12] 85.6 µM
inactive: [6] | [10]

NS(=O)(=O)c1cc2c(cc1Cl)NCNS2(=O)=O
inactive: [4] | [5] | [6] | [7] | [8] | [9] | [18] | [10] | [11] | [12]

O=C(N[C@@H](Cc1ccccc1)[C@@H](O)C(=O)N1C[C@@H](O)[C@@H](O)C1)c1cc2cc(Cl)ccc2[nH]1
active: [7] 63.1 µM | [10] 50 µM
inactive: [4] | [5] | [6] | [8] | [9] | [11] | [12]

Cc1ccccc1Cl
inactive: [4] | [5] | [6] | [7] | [8] | [9] | [11] | [12]
active: [10] 50 µM
